Source: PubChem BioAssay (Bradner/Qi Labs at DFCI)
This is one part of a sample in which hits are shown more often than they occur.
CBX7 inh: CBX7 inhibition, primary AlphaScreen | AlphaScreen His6-CBX7 / biotin-H3K27me3 peptide binding; hits give low values | normalised signal (fraction of DMSO) (no concentration beside the values) | hit rate 1.1% among 66,000 | AID 1224903; in the data active = normalised signal below about 0.5
Target sequence (O95931 whole entry, looked up): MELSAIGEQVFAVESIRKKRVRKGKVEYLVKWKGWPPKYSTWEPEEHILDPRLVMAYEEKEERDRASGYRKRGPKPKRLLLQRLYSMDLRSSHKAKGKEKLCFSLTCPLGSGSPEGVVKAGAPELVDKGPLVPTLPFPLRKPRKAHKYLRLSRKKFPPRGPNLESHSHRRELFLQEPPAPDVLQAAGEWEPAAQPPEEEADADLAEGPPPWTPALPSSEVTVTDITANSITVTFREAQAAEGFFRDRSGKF
Numbers stand for hits.

`COC(=O)C(CC(C)C)NC(=O)c1c(-c2ccccc2Cl)noc1C` (configuration not stated) gave CBX7 inh inactive.
For O=C(Nc1ccc(OC(F)(F)F)cc1)c1cc(-c2cccc(Cl)c2)on1 the results were CBX7 inh inactive.
For O=C1CC(n2c(CCc3ccccc3)nc3ccccc32)C(=O)N1c1ccc(F)cc1 (configuration not stated) the results were CBX7 inh inactive.
For Cc1cc(NC(=O)CSc2nnc(-c3ccc(C)c(C)c3)o2)no1 the results were CBX7 inh inactive.
For O=C(c1ccc2c(c1)N(Cc1ccccc1)CCS2)N1CCc2ccccc21 the results were CBX7 inh inactive.
For c1cncc(-c2nnc3ccc4ccccc4n23)c1 the results were CBX7 inh 0.36.
Screening CCOc1ccc2nc(N3CCCC(C(=O)N4CCN(c5ncccn5)CC4)C3)sc2c1 (configuration not stated) returned CBX7 inh inactive.
Screening COc1ccccc1-c1cc(C(=O)N2CCN(C(c3ccccc3)c3ccccc3)CC2)no1 returned CBX7 inh inactive.
Cc1ccc(NC(=O)c2ccccc2)c(NC(=O)c2c(-c3ccccc3Cl)noc2C)c1 was read as CBX7 inh inactive.
Screening COCCn1c(SCC(=O)Nc2ccc(C)cc2)nnc1-c1c[nH]c2ccccc12 returned CBX7 inh inactive.
Screening Cc1ccc(S(=O)(=O)N(C)c2cccc3cccnc23)cc1 returned CBX7 inh inactive.
For C=CCN(CC=C)S(=O)(=O)c1ccc(C(=O)Nc2nnc(-c3ccc(Cl)s3)o2)cc1 the results were CBX7 inh 0.37.
`COc1ccc(CNC(=O)CCc2cn(C)c3ccccc23)c(OC)c1` gave CBX7 inh inactive.
Screening Cc1nnc(NC(=O)c2ccc(S(=O)(=O)N3CCCc4ccccc43)cc2)o1 returned CBX7 inh 0.034.
`COc1cc(OC)cc(-c2cc3nc(C)c(CCC(=O)NCCCc4ccccc4)c(C)n3n2)c1` gave CBX7 inh inactive.
Screening O=C(CN1C(=O)CCSc2ccccc21)N1CCN(c2ncccn2)CC1 returned CBX7 inh inactive.
CCC1CCCCN1S(=O)(=O)c1ccc(C(=O)Nc2nnc(C3CC3)o2)cc1 (configuration not stated) was read as CBX7 inh inactive.
`Cc1ccccc1-c1nc(CN2CCC(C(=O)NC3CCCCCC3)CC2)c(C)o1` gave CBX7 inh inactive.
Cc1ccccc1Nc1c(-c2ccccn2)nc2ccccn12 was read as CBX7 inh 0.13.
For Fc1ccc(-c2cc(-c3nc(-c4c(F)cccc4F)no3)c3ccccc3n2)cc1 the results were CBX7 inh inactive.
Screening COc1ccc(C)cc1S(=O)(=O)NCCc1c(C)[nH]c2ccccc12 returned CBX7 inh inactive.
`CCOc1cc(/C=C\c2cc(C(F)(F)F)[nH]c(=O)n2)ccc1OC` gave CBX7 inh inactive.
Screening COc1ccc(C(=O)CC2(O)C(=O)N(Cc3ccc(Cl)cc3)c3ccccc32)cc1 (configuration not stated) returned CBX7 inh inactive.
`O=C(COCc1cc(-c2ccc(F)cc2)on1)NCc1ccc(Cl)cc1` gave CBX7 inh inactive.
Screening COc1ccccc1OCCCCCCc1c(C)n[nH]c1C returned CBX7 inh 0.5.
Screening CC1(C)NC(=O)N(CCN2C(=O)c3ccccc3C2=O)C1=O returned CBX7 inh inactive.
Screening CCCCN1C(=O)C(O)(CC(=O)c2ccc(C)cc2)c2ccccc21 (configuration not stated) returned CBX7 inh inactive.
For O=C(NCc1cccs1)c1ccc2c(c1)N(Cc1cccc(Cl)c1)C(=O)c1ccccc1S2 the results were CBX7 inh inactive.
Screening CC1CCCCC1NC(=O)c1cc2sc(Cl)cc2n1C (configuration not stated) returned CBX7 inh inactive.
`CCOc1ccc(NC2c3ccccc3C(=O)N2Cc2ccccc2Cl)cc1` (configuration not stated) gave CBX7 inh inactive.
`CCOc1ccc(Nc2nc(-c3ccccn3)cs2)cc1` gave CBX7 inh 0.018.
Screening O=C(c1ccc2c(c1)N(Cc1ccccc1)CCS2)N1CCN(c2ccccn2)CC1 returned CBX7 inh inactive.
Screening CCOc1ccc(NS(=O)(=O)c2cc(C(=O)O)ccc2NCCc2ccc(Cl)cc2)cc1 returned CBX7 inh inactive.
For COc1ccccc1C(=O)Nc1c2c(nn1-c1ccc(C)cc1C)CS(=O)(=O)C2 the results were CBX7 inh inactive.
Screening Cc1ccc(-n2nc3c(c2NC(=O)c2ccc(OC(C)C)cc2)CSC3)cc1 returned CBX7 inh inactive.
Screening COc1ccc(Cl)cc1NC(=O)c1cc(-c2ccc(F)cc2)on1 returned CBX7 inh inactive.
For O=c1[nH]c2ccccc2n1CCCOc1ccc(Cl)cc1 the results were CBX7 inh inactive.
Screening O=C(Nc1nc(-c2ccncc2)cs1)c1ccc(S(=O)(=O)N2CCCc3ccccc32)cc1 returned CBX7 inh inactive.
For CC(Oc1ccccc1F)C(=O)Nc1c(C(=O)c2ccc(Br)cc2)oc2ccccc12 (configuration not stated) the results were CBX7 inh inactive.
`CCOc1ccc(CNC(=O)CCCc2cn(C)c3ccccc23)cc1OC` gave CBX7 inh inactive.
For CCOc1ccc(NC2c3ncccc3C(=O)N2Cc2ccc(F)cc2)cc1 (configuration not stated) the results were CBX7 inh 0.5.
Screening CCOc1cc(C2CC(=O)Nc3cc4c(cc32)OCO4)ccc1O (configuration not stated) returned CBX7 inh inactive.
`CCN1C(=O)c2ccccc2S(=O)(=O)c2ccc(C(=O)NCCCN3CCCCCC3)cc21` gave CBX7 inh inactive.
`COc1ccc(-c2nnc(Nc3ccc(Cl)cc3)c3ccccc23)cc1` gave CBX7 inh inactive.
Cc1ccc2c(c1)N(CCC(=O)NCCc1ccccc1)C(=O)C(C)O2 (configuration not stated) was read as CBX7 inh inactive.
`CC(=O)Nc1cccc(NC(=O)c2sc3nc(-c4ccc(F)cc4)cn3c2C)c1` gave CBX7 inh inactive.
For Cc1c(Cl)cccc1Nc1nc(-c2cccs2)cs1 the results were CBX7 inh inactive.
For O=C(Nc1ccc2oc(-c3ccccc3Cl)nc2c1)c1ncn[nH]1 the results were CBX7 inh 0.043.
O=C1C2C3C=CC(C3)C2C(=O)N1c1ccccc1O (configuration not stated) was read as CBX7 inh inactive.
O=C(Nc1c[nH]c(=O)[nH]c1=O)c1ccc2c(c1)C(=O)N(c1nccs1)C2=O was read as CBX7 inh inactive.
Screening COc1ccc(-n2cnc3cc(NC(=O)c4ccccc4)ccc32)cc1 returned CBX7 inh inactive.
Screening COc1cc(OC)c(NC(=O)c2cnc(Nc3ccc(C)c(Cl)c3)c3ccccc23)cc1Cl returned CBX7 inh inactive.
Screening O=C(Nc1nnc(-c2ccc(Cl)s2)o1)c1ccc(S(=O)(=O)N2CCCCC2)cc1 returned CBX7 inh 0.16.
`O=C(CSc1nc2ccccc2nc1Cc1ccc(F)cc1)Nc1nccs1` gave CBX7 inh inactive.
For O=C(c1ccc2c(c1)N(Cc1ccccc1)CCS2)N1CCN(c2ccc(Cl)cc2)CC1 the results were CBX7 inh inactive.
Screening Cc1nn(CCCC(=O)NC2CCC(C)CC2)c2ccc(F)cc12 (configuration not stated) returned CBX7 inh inactive.
`Cc1c(NC(=O)c2ncn[nH]2)cccc1-c1nc2cc(Cl)ccc2o1` gave CBX7 inh 0.12.
For O=C(COc1ccc(F)cc1)Nc1nnc(SCc2ccccc2F)s1 the results were CBX7 inh inactive.
CCOc1ccc2nc(N3CCCC(C(=O)N4CCN(C)CC4)C3)sc2c1 (configuration not stated) was read as CBX7 inh 0.38.
`CCN(Cc1ccccc1)S(=O)(=O)c1ccc(C(=O)Nc2nnc(C3CC3)o2)cc1` gave CBX7 inh inactive.
`Cc1ccc(NC(=O)CC23CC4CC(C2)CC(n2nnc(C)n2)(C4)C3)c(C)c1` gave CBX7 inh inactive.
